High-throughput results as filed in PubChem BioAssay.
NadD block: inhibitors of S. aureus NadD, primary screen, biochemical, colorimetric, uHTS | Nicotinate-nucleotide adenylyltransferase NadD (Staphylococcus aureus N315) | purified NadD enzyme, colorimetric absorbance read-out | inhibition, % at 20 µM | hit rate 0.78% among 360,000 | AID 602399, 2012; in the data active = inhibition above about 26%
NR3A LBD binder: binders of NR3A ligand-binding domain, primary screen, biophysical, differential scanning fluorimetry, uHTS; hit rate 2.5% among 340,000; AID 1259313, 2017; Glutamate receptor ionotropic, NMDA 3A (GRIN3A) ligand-binding domain; Tm shift relative to glycine control, % at 25 µM; NR3A LBD differential scanning fluorimetry, Tm shift; 0% = protein alone, 100% = glycine-bound protein;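 active = melting temperature shift of at least 10% of the positive control shift, at one fixed dose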
esBAF inh: Bmi1 luciferase reporter increase in mESCs, primary screen, esBAF inhibitor project, mouse ES cells, Bmi1 luciferase knock-in, single point. 24 h; 100% = twice the neutral-well signal. reporter increase, % at 12.5 µM. hit rate 2% among 350,000. AID 602393, 2012; in the data active = activation above about 40%;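 note: 0% = median of the plate's neutral control wells and 100% = double that signal; a rise in the Bmi1 reporter signal indicates esBAF inhibition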
SMARCA2 act: SMARCA2 (BRM) function activators, primary screen, cell-based, luminescence, high throughput | activation, % at 9.1 µM | AID 652017, 2013 | MG213 cells, MMTV-luciferase reporter, dexamethasone, overnight | hit rate 1% among 370,000; in the data active = activation above about 7.8%;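 note: 0% = vehicle wells and 100% = reference activator wells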
SKN-1 inh: suppressors of acrylamide-induced Pgst-4::GFP reporter in worms, primary screen, SKN-1 inhibitor project, whole organism, uHTS, GFP/RFP fluorescence ratio, strain VP596 | C. elegans VP596 Pgst-4::GFP/RFP ratio, 24 h | inhibition, % at 21.8 µM | hit rate 0.49% among 360,000 | AID 624304, 2012;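 active = interference check ratio from 0.5 to 1.5 plus GFP to RFP signal ratio inhibition reaching or exceeding a fixed threshold, cut at about 30% in these data, passing the limit was not always enough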
Vif imaging: HIV Vif self-association inhibitors, primary screen, imaging, HEK293T, single point | AID 602346, 2012 | inhibition, % at 7.49 µM | HEK293T cells, Vif self-association by quenched fluorescence, 24 h | hit rate 0.35% among 340,000; in the data active = inhibition above about 50%, passing the limit was not always enough
An asterisk follows results filed as active; x = not tested or not shown. Most compounds without a hit are left out; they make up all but 5.2% or so of the library.

SMILES | NadD block | NR3A LBD binder | esBAF inh | SMARCA2 act | SKN-1 inh | Vif imaging
CO[C@H]1CN(C)C(=O)c2cc(NC(=O)C3CC3)ccc2OC[C@H](C)N(CC2CCOCC2)C[C@@H]1C | x | x | 0.4 | x | x | x
NS(=O)(=O)c1ccc(NC(=O)/C=C/c2ccccc2[N+](=O)[O-])cc1 | 3.1 | 5.0 | x | -3.0 | -2.8 | -5.7
CCNC(=O)Nc1ccc2c(c1)C(=O)N(C)[C@H]1CC[C@@H](CC(=O)NCCOC)O[C@H]1CO2 | x | x | -2.3 | x | x | x
COc1cc(C(=O)N=c2sc3c(C)ccc(OC)c3n2C)cc(OC)c1OC | -13.4 | -0.7 | x | -3.0 | 4.1 | -2.2
CN(C)c1ccc(/C=N/NC(=O)c2ccc(NC(=O)c3ccccc3)cc2)cc1 | 10.0 | 19.4* | x | -2.1 | -5.6 | -4.1
CC(C)(C)c1ccc(/C=C/C(=O)NC2=NCCS2)cc1 | 3.9 | 12.2* | 9.4 | 3.3 | 15.6 | x
Cc1cc(NS(=O)(=O)c2ccc(NC(=S)NC(=O)c3ccc(F)cc3)cc2)no1 | -2.7 | 13.7* | x | 2.5 | -2.8 | -2.3
O=C(NC1Cc2ccccc2C1)[C@H]1[C@H](CO)[C@H]2Cn3c(cccc3=O)[C@@H]1N2Cc1ccccc1F | x | x | 1.8 | x | x | x
Cc1ccc(C(=O)OCn2ncc(Cl)c(Cl)c2=O)cc1 | 2.0 | -1.1 | -44.8 | -10.0 | -34.8 | 50.4*
O=C(N/N=C/c1cccc([N+](=O)[O-])c1)c1cc(-c2ccc3c(c2)OCO3)n[nH]1 | 19.1 | 29.2* | x | -1.7 | 15.9 | 12.5
C[C@@H](NC(=O)C[C@@H]1CC[C@@H](NC(=O)Cc2ccccn2)[C@H](CO)O1)c1ccccc1 | x | x | -1.0 | x | x | x
COc1ccc(-c2ccc3c(c2)O/C(=C\c2ccsc2)C3=O)cn1 | 13.3 | -0.6 | 45.4* | 3.2 | 26.2 | -3.6
NC(=O)c1ccsc1NC(=O)c1cccs1 | -3.6 | -2.6 | 46.8* | -1.3 | -1.8 | -2.2
CO[C@H]1CN(C)C(=O)c2ccc(NC(C)=O)cc2OC[C@@H](C)N(C(=O)CN(C)C)C[C@H]1C | x | x | -3.4 | x | x | x
C[C@@H]1CCCCO[C@@H](CN(C)C(=O)CCC(F)(F)F)[C@@H](C)CN([C@H](C)CO)C(=O)c2cc(NS(C)(=O)=O)ccc2O1 | x | x | -5.6 | x | x | x
COc1ccccc1NC(=O)COC(=O)c1c(C)nn(-c2ccccc2)c1C | -2.2 | 2.5 | 59.3* | 4.4 | 2.2 | -12.4
COc1ccc(Nc2ncnc3sc(-c4ccccc4)cc23)cc1OC | 1.9 | 12.6* | -4.4 | -2.9 | 3.0 | 12.9
C[C@@H](NC(=O)C[C@@H]1CC[C@@H](NC(=O)C2CC2)[C@H](CO)O1)c1ccccc1 | x | x | -1.0 | x | x | x
C[C@H](CO)N1C[C@H](C)[C@@H](CN(C)C(=O)Nc2cccc3ccccc23)Oc2ccc(NC(=O)Nc3ccc4c(c3)OCO4)cc2C1=O | x | x | -2.8 | x | x | x
CCc1nnc(N/N=C/c2ccccc2Cl)n1N | 1.9 | 2.2 | -36.7 | -2.7 | 14.9 | x
CCc1ccc(-c2csc(-c3c[nH]c4ccccc34)n2)cc1 | 5.0 | 38.7* | 65.9* | 1.4 | 29.8 | 17.3
CCCN(C)C[C@@H]1Oc2cc(-c3ccc(C)cc3)ccc2S(=O)(=O)N([C@H](C)CO)C[C@@H]1C | x | x | -6.7 | x | x | x
COc1ccc(C2Nc3ccccc3C(=O)N2c2ccc(C)cc2)cc1Cn1nnc2ccccc21 (stereo not given) | 7.6 | -2.5 | 12.7 | 6.7 | -2.0 | -0.3
Cc1ccc(NC(=O)COC(=O)c2ccco2)cc1S(=O)(=O)N1CCOCC1 | -9.5 | -1.6 | -12.0 | -2.9 | -1.8 | 0.2
Cc1cc(=O)oc2cc(OC(=O)c3ccccc3)ccc12 | 2.4 | -2.4 | 7.0 | 0.8 | 6.8 | 1.9
COc1cc(C(=O)N/N=C/c2ccc(OC(=O)c3ccccc3Cl)cc2)ccc1O | 6.3 | 26.3* | x | 0.8 | 1.1 | x
CC(C)OC(=O)c1ccc2ccc(-c3ccccc3)nc2c1 | -5.2 | x | 54.6* | 6.2 | 48.7 | x
c1ccc(CSc2ccc3nnc(-c4cccnc4)n3n2)cc1 | -1.6 | 14.0* | x | -1.7 | 0.8 | 3.7
